Among the data in PubChem BioAssay (NCI) are growth values, retold here.

Compounds without any hit were thinned out: in the full panel of roughly 83,000, 20% have a hit.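 Results are percent growth after 48 hours of single-concentration exposure. 100 means growth as in untreated cells, lower positive values show inhibition; negative values down to -100 show cell death.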 Unmarked numbers belong to inactive results. The source made the active and inactive calls. How the source made its calls: active means growth percent below 10; inactive means the rest.

Holding throughout (test): NCI-60 one-dose screen, 48 h (100 = growth as untreated, 0 = no growth, -100 = all killed)
For experiment [1], the system named is T-47D breast. The conditions noted are these: 10 µM.
The subject of experiment [2] is BT-549 breast. To be noted: 10 µM.
Experiment [3] relates to MDA-MB-435 melanoma. To be noted: 10 µM.
In experiment [4] the test system is SW-620 colon. The conditions noted are these: 10 µM.
Experiment [5] concerns MCF7 breast. To be noted: 10 µM unless noted.
In experiment [6] the test system is HCT-116 colon. To be noted: 10 µM.
The test system of experiment [7] is HCC-2998 colon. To be noted: 10 µM.
For experiment [8], the system named is KM12 colon. To be noted: 10 µM.

As to `CCCOC(=O)C(O)c1ccccc1` (stereo not drawn), the growth in experiment [1] is 104%; in experiment [2] it was 103%; in experiment [3], 111%; in experiment [4], 102%; in experiment [5] it was 98.3%; in experiment [6] it was 97.8%. Besides, the results for the growth in experiment [7] and in experiment [8] were 110% and 101%, respectively.
As for `Oc1ccc(Cc2ccccc2)c2cccnc12`, the growth in experiment [1] was 25.3%; in experiment [2], 11%; in experiment [3], 32.2%; in experiment [4] it was 31.4%; in experiment [5], 14.1%; in experiment [6], 7.1% (active). Further, the growth was 26.2% in experiment [7] and 24.8% in experiment [8].
For `CCCNC(=O)c1ccc(S(N)(=O)=O)cc1`, the growth in experiment [1] is 96%; in experiment [2], 120%; in experiment [3], 117%; in experiment [4], 94.5%; in experiment [5], 95%; in experiment [6], 96.4%. For the same molecule, the growth was 100% in experiment [7] and 106% in experiment [8].
As for `CC(C)(C)n1nc(C2CC2)c(Br)c1NC(=O)c1ccccc1F`, the growth in experiment [1] was 108%; in experiment [2], 110%; in experiment [3] it was 102%; in experiment [4], 105%; in experiment [5], 95.7%; in experiment [6] it was 109%. For the same molecule, the growth in experiment [7] is 106%; in experiment [8], 98.5%.
For the molecule `Cc1nc2ccccc2c2nnc(SCC(=O)N(Cc3ccccc3)c3ccccc3)n12`, the growth in experiment [1] is 76.4%; in experiment [2], 87.2%; in experiment [3], 96%; in experiment [4] it was 93.5%; in experiment [5] it was 102%; in experiment [6] it was 43.1%. For the same molecule, the growth was 110% in experiment [7] and 129% in experiment [8].
On to `Cc1cc(N)ccc1-c1ccc(N)cc1C`, for which the growth is 98.1% in experiment [1]; 92.3% in experiment [2]; 102% in experiment [3]; 101% in experiment [4]; 104% in experiment [5]; 105% in experiment [6]. Moreover, the values for the growth in experiment [7] and in experiment [8] were 88.4% and 99.7%, respectively.
Take `CC(=O)OCCC(C)CCC=C(C)C` (stereo not drawn): the growth in experiment [1] is 98.8%; in experiment [2], 102%; in experiment [3], 102%; in experiment [4], 95.4%; in experiment [5], 101%; in experiment [6], 100%. For the same molecule, the growth in experiment [7] and in experiment [8] was 102% each time.
On to `COc1ccccc1NC(=O)c1cc2cc(Br)ccc2cc1O`, for which the growth in experiment [1] was 9.84% (active); in experiment [2] it was 18.8%; in experiment [3] it was 10.2%; in experiment [4] it was 10.9%; in experiment [5] it was -2.37% (active); in experiment [6] it was 3.77% (active). Besides, the growth in experiment [7] was 20.1%; in experiment [8], 9.92% (active).
As to `COC(=O)/C=C\C(=O)OC`, the growth was 113% in experiment [1]; 99.7% in experiment [2]; 115% in experiment [3]; 105% in experiment [4]; 103% in experiment [5]; 108% in experiment [6]. The growth in experiment [7] is 103%; in experiment [8], 113%.
Turning to `CN(C)c1ccc(C(c2ccc(O)cc2)c2ccc(N(C)C)cc2)cc1`, the growth in experiment [1] was 59.8%; in experiment [2], 103%; in experiment [3], 41.8%; in experiment [4] it was 96.5%; in experiment [5] it was 78.6%; in experiment [6], 93.9%. The figures for the growth in experiment [7] and in experiment [8] were 117% and 89.5%, respectively.
With `CN(C)Cc1cc(C(C)(C)CC(C)(C)C)ccc1O`, the growth was 86.4% in experiment [1]; 100% in experiment [2]; 107% in experiment [3]; 109% in experiment [4]; 95.4% in experiment [5]; 89.3% in experiment [6]. Also, the results for the growth in experiment [7] and in experiment [8] were 96.5% and 104%, respectively.
Regarding `CCCCC1C(=O)N(c2ccccc2)N(c2ccccc2)C1=O`, the growth in experiment [1] was 109%; in experiment [2] it was 98.8%; in experiment [3], 108%; in experiment [4], 106%; in experiment [5] it was 115%; in experiment [6], 102%. The growth in experiment [7] and in experiment [8] was 109% throughout.
For `O=C(O)CCC(NC(=O)OCc1ccccc1)C(=O)O` (stereo not drawn), the growth in experiment [1] is 98.5%; in experiment [2], 119%; in experiment [3] it was 104%; in experiment [4], 101%; in experiment [5], 93%; in experiment [6] it was 111%. The growth in experiment [7] was 99.7%; in experiment [8], 105%.
Regarding `CC(C)(N)COS(=O)(=O)O`, the growth was 108% in experiment [1]; 100% in experiment [2]; 94.6% in experiment [3]; 101% in experiment [4]; 95.5% in experiment [5]; 95.4% in experiment [6]. For the same molecule, the growth in experiment [7] is 112%; in experiment [8], 99.1%.
Regarding `CC(C)CCCC(=O)O`, the growth was 104% in experiment [1]; 108% in experiment [2]; 105% in experiment [3]; 100% in experiment [4]; 96% in experiment [5]; 107% in experiment [6]. Also, the growth in experiment [7] is 103%; in experiment [8], 102%.
Take `NC(N)=Nc1cc2ccccc2c2ccccc12`: the growth in experiment [1] is 88.1%; in experiment [2], 81.2%; in experiment [3], 84.8%; in experiment [4], 76.6%; in experiment [5], 81%; in experiment [6] it was 65.9%. In addition, the growth was 95.4% in experiment [7] and 81% in experiment [8].
